Assay results published in PubChem BioAssay AID894 (National Center for Advancing Translational Sciences (NCATS), 2007).
In all, about 150,000 compounds went through this assay and about 6,500 (4.3%) were called active. Not shown: some 12% with an inconclusive outcome. Calls come from the whole dose curve; as a rule, active = well fitted inhibition curve with a large enough effect (not every such curve was filed as active); inconclusive = small, poorly fitted or top-dose-only effect, or another doubt; inactive = no such curve, though single readings can be large or run the other way. Many of the other results were omitted from the sample, so actives are more common in it than they were.

These compounds were tested against 15-hydroxyprostaglandin dehydrogenase [NAD(+)] (Homo sapiens) (UniProt P15428) (assay: qHTS Assay for Inhibitors of HPGD (15-Hydroxyprostaglandin Dehydrogenase)). Details: purified HPGD, NADH fluorescence kinetic, PGE2 substrate; activity change, negative = inhibition: hits give low values.
Procedure, shortened: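 20 nM HPGD preincubated 15 min at room temperature with compound in 50 mM Tris-HCl pH 8, 0.01% Tween 20. Started with 1 mM NAD+ and 30 uM prostaglandin E2; NADH fluorescence (360/450 nm) read 5 times over 30-s intervals, last minus first.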
% is set by controls: 0 for no effect and ±100 for the full control effect; potency is the fitted concentration of half-maximal effect.

Chain of 15-hydroxyprostaglandin dehydrogenase [NAD(+)] (Homo sapiens) (P15428 whole entry, looked up): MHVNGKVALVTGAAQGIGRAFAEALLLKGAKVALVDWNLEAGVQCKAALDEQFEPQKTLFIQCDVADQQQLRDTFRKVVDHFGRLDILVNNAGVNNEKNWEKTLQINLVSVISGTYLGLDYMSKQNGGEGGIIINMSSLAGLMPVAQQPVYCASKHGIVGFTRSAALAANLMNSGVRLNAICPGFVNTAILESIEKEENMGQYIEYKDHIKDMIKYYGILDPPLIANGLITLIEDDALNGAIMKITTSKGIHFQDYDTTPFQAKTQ

Structure (SMILES) | activity change, negative = inhibition | Potency
Cc1c(NC(=O)Nc2ccccc2)cccc1[N+](=O)[O-] | -4.65% (inactive) | –
CC1(C)CC(CCC(=O)Nc2ccccc2Cl)C(=O)O1 (centres undefined) | -12.3% (inactive) | –
COC(C(=O)Nc1ccc(C(C)=O)cc1)c1ccccc1 (centres undefined) | -9.31% (inactive) | –
COc1ccc(/C=N/NC(=O)c2ccccc2)cc1OS(=O)(=O)c1ccccc1 | -15.2% (inactive) | –
O=C(Nn1c(SCc2ccc([N+](=O)[O-])cc2)nc2ccccc2c1=O)c1ccc(F)cc1 | -26.2% (inactive) | –
Cc1ccc(C(=O)CSc2nc3ccccc3c(=O)n2N)o1 | – | 25.1 µM (active)
O=C(/C=C/c1cccs1)NCc1cccnc1 | -9.43% (inactive) | –
O=C(CC1NCCNC1=O)Nc1cc(Cl)cc(Cl)c1 (centres undefined) | -10.9% (inactive) | –
N#CC1=C(N)OC2=C(C(=O)CCC2)C1C1CC=CCC1 (centres undefined) | – | 20 µM (active)
O=c1c2c(ncn1Cc1ccccc1)nc1n2CCC1 | -17.9% (inactive) | –
C[C@@H](O)c1nc2ccccc2n1N | -7.02% (inactive) | –
CC(=O)Nc1ccc(C(=O)OCC(=O)Nc2ccc([N+](=O)[O-])cc2C(F)(F)F)cc1 | -4.2% (inactive) | –
CCOC(=O)c1ccc(N2C(=O)CC(N(C)Cc3ccccc3)C2=O)cc1 (centres undefined) | -4.27% (inactive) | –
COC(=O)C1=C(C)NC2=C(C(=O)c3ccccc32)C1c1ccc(-c2ccc(C(=O)O)cc2)o1 (centres undefined) | – | 17.8 µM (active)
O=C(COC(=O)c1c2c(nc3ccccc13)/C(=C\c1cccs1)CCC2)Nc1ccccc1Cl | -25.4% (inactive) | –
CC(C)OCCCNC(=O)c1cc(Sc2ccc(F)cc2)nc2ccccc12 | -12.9% (inactive) | –
CCC(=O)Nc1c(C)n[nH]c1C | -8.91% (inactive) | –
CCC(CC)C(=O)Nc1cccc(C(=O)N2CCCC2)c1 | -4.19% (inactive) | –
CC(=O)N/C(=C/c1ccc(OC(F)F)cc1)C(=O)O | -3.55% (inactive) | –
CCCCc1cc2c(s1)CCCC/C2=N/O | -24.8% (inactive) | –
CCCCCCOC(=O)NCC(O)c1ccccc1 (centres undefined) | -19.8% (inactive) | –
CCC1CCCCN1C(=S)Nc1ccc(C(C)=O)cc1 (centres undefined) | -21.2% (inactive) | –
Cn1ncc(Br)c1C(=O)NCc1cccs1 | – | 15.8 µM (active)
CCc1nnc(NS(=O)(=O)c2ccc(NS(=O)(=O)c3ccccc3)cc2)s1 | 2.28% (inactive) | –
CCCC(=O)n1nc(-c2ccccc2)nc1N | -7.53% (inactive) | –

Structure (SMILES) | activity change, negative = inhibition | Potency
NS(=O)(=O)c1ccc(N=Cc2ccc(Br)s2)cc1 | -0.454% (inactive) | –
CCOC(=O)C1=C(C)NC(=S)NC1c1cccs1 (centres undefined) | -5.68% (inactive) | –
CCN(CC)CCNCc1ccc(OCc2ccc(Cl)nc2)c(OC)c1 | -2.75% (inactive) | –
c1ccc(-n2ncc3c(N4CCCC4)ncnc32)cc1 | -12.9% (inactive) | –
Cn1cccc1/C=C1\SC(=S)N(NC(=O)c2ccc(Cl)cc2)C1=O | -8.93% (inactive) | –
COc1ccccc1CNC(=O)c1ccc(SC)cc1OC | – | 22.4 µM (active)
Cc1ccc(NC(=O)c2oc(=O)c3ccccc3c2-c2ccccc2)c(C)c1 | -2.46% (inactive) | –
COc1ccc2c(c1)CCc1c(C(=O)Nc3c(C)n(C)n(-c4ccccc4)c3=O)noc1-2 | -26.2% (inactive) | –
Cc1ccc(CCCOC(=O)C[N+]2(C)CCCC2)cc1 | -8.3% (inactive) | –
COc1ccc(-c2nc3c(c4c2C[C@H](c2ccccc2)OC4)CN(C(=O)c2ccco2)CC3)c(C)c1 | -11.6% (inactive) | –
COc1cccc(CNCCc2c[nH]c3ccccc23)c1OCc1ccccc1F | -4.46% (inactive) | –
CC(Cc1cccs1)NC(=O)NC1CCCCC1 (centres undefined) | -17.9% (inactive) | –
COc1cc(OC)c(-n2cc(-c3ccc(Cl)cc3)[nH]c2=O)cc1Cl | – | 7.08 µM (active)
COCCCNC(=O)COc1cc(C)c(Cl)c(C)c1 | -21.9% (inactive) | –
COCC(C)NC(=O)c1ccc(Cl)c(Cl)c1 (centres undefined) | -23% (inactive) | –
COc1ccc(S(=O)(=O)Nc2ccc3oc(C)c(C(C)=O)c3c2)cc1 | -11.3% (inactive) | –
Cc1cccc(C)c1NC(=O)CSc1nnc(-c2ccccc2)n1Cc1ccc2c(c1)OCO2 | -8.72% (inactive) | –
O=C(CNC(c1ccccc1)c1ccccc1)Nc1ccc(F)cc1 | -9.88% (inactive) | –
Cc1ccc(S(=O)(=O)c2ccc(Cl)cc2)cc1S(=O)(=O)NC(C(=O)O)C(C)C (centres undefined) | -5.59% (inactive) | –
O=C(Nc1ccn(Cc2ccccc2)n1)c1n[nH]c([N+](=O)[O-])c1Cl | – | 28.2 µM (active)
COc1ccc(Br)cc1CN(C)CC(=O)Nc1cc(Cl)cc(Cl)c1 | -12.1% (inactive) | –
C=CCNC(=O)c1cc2nc(C3CC3)cc(C(F)F)n2n1 | -7.97% (inactive) | –
CC(C)CNC(=O)COC(=O)c1ccccc1OCC(=O)Nc1ccc(Br)cc1 | -5.33% (inactive) | –
O=C(NC(Nc1nc2ccc([N+](=O)[O-])cc2s1)(C(F)(F)F)C(F)(F)F)c1ccccc1 | -5.24% (inactive) | –
Cc1cc(Br)ccc1SCC(=O)OCC(=O)NCc1ccc2c(c1)OCO2 | – | 25.1 µM (active)

Structure (SMILES) | activity change, negative = inhibition | Potency
O=C(CSc1nc2ccccc2[nH]1)Nc1nc(-c2ccccc2)c(-c2ccccc2)o1 | -28.7% (inactive) | –
COc1ccc(/C=C2\NC(=O)[C@@H]3Cc4ccccc4CN3C2=O)cc1 | -5.55% (inactive) | –
CCn1c(=N)n(CC(=O)c2cccc(OC)c2)c2ccccc21 | – | 35.5 µM (active)
CCC(=O)Nc1sc(C(=O)N2CCCCC2)c(C)c1C#N | – | 4.47 µM (active)
CCN(CC)S(=O)(=O)c1cccc(C(=O)Nc2ccccc2)c1 | 0.0347% (inactive) | –
COc1ccc(-n2nnc3c(=O)n(CC(=O)N4CCC(Cc5ccccc5)CC4)cnc32)cc1 | -23.8% (inactive) | –
Cc1[nH]n(-c2cccc(Cl)c2)c(=O)c1-c1ccc(Cl)cc1 | -13% (inactive) | –
CCOC(=O)c1c(C)[nH]c(C(=O)COc2ccc3c(c2)OCO3)c1C | -6.28% (inactive) | –
C=CCn1cc(C(=O)NCc2ccc(Cl)cc2)c(=O)c2cc(S(=O)(=O)N(CC)CC)ccc21 | 15.1% (inactive) | –
COc1cccc(C(=O)Nc2cc3c(cc2Br)OCCCO3)c1 | -9.03% (inactive) | –
O=[N+]([O-])c1cc(S(=O)(=O)N2CCCC2)ccc1NN=C1CCCC1 | -4.68% (inactive) | –
COc1ccnc(Oc2ccccc2)n1 | -1.44% (inactive) | –
Cc1ccc(S(=O)(=O)Nc2ccc3ncccc3c2)cc1 | -6.64% (inactive) | –
Clc1ccccc1-c1cc(COc2ccc3ccccc3c2)no1 | -25.6% (inactive) | –
COc1ccc(C2C(C#N)=C(/N=C/N3CCOCC3)OC3=C2C(=O)CC(C)(C)C3)cc1OC (centres undefined) | -16.4% (inactive) | –
COc1ccc(Br)cc1C(=O)NC(=S)Nc1cc(-c2nc3ccccc3[nH]2)ccc1C | – | 28.2 µM (active)
O=[n+]1c2c(n([O-])c3cc(Br)ccc31)CCC2 | – | 11.2 µM (active)
O=C1NC(c2ccc(-c3ccccc3[N+](=O)[O-])o2)C(C(=O)c2ccc(Cl)cc2)C(O)(C(F)(F)F)N1 (centres undefined) | -3.47% (inactive) | –
CN(C)c1ccc(C(CNC(=O)c2ccc(F)cc2)c2c[nH]c3ccccc23)cc1 (centres undefined) | -5.43% (inactive) | –
COc1ccc(C(=O)CSc2n[nH]c(N)n2)cc1 | -10.7% (inactive) | –
CCCCC(=O)Nc1ccc2c(c1)OCCO2 | – | 25.1 µM (active)
COc1cccc2c(O)cc(=O)n(C)c12 | -2.82% (inactive) | –
Cc1nc2ccc(C(=O)N3CCN(c4ccccc4)CC3)cc2s1 | -2.92% (inactive) | –
CCOC(=O)Nc1ccccc1N1C(=O)c2ccccc2C1=O | -2.62% (inactive) | –
COc1ccc(-c2nc(-c3ccccc3)oc2Nc2ccc3ccccc3c2)cc1 | -1.48% (inactive) | –

Structure (SMILES) | activity change, negative = inhibition | Potency
CCc1nnc(NC(=O)C2CC(=O)N(c3ccc4c(c3)OCCO4)C2)s1 (centres undefined) | -28.3% (inactive) | –
Cc1ccc(Cl)cc1-c1ccc(/C=N/n2cnnc2)o1 | -18.9% (inactive) | –
COc1ccc(NC(=O)CSc2nc(NS(=O)(=O)c3ccc(C)cc3)cc(=O)[nH]2)cc1 | -10.9% (inactive) | –
Cc1ccc(Nc2ccc(C(N)=O)cc2[N+](=O)[O-])cc1 | -24.4% (inactive) | –
CC(C)(C)c1ccc(Oc2ccc(N)cc2)cc1 | – | 28.2 µM (active)
COCCCNC(=S)NC(=O)c1ccc([N+](=O)[O-])cc1 | -5.32% (inactive) | –
COc1ccc(-c2nc3c(c4c2C[C@H](c2ccccc2)OC4)CN(S(=O)(=O)c2c(C)noc2C)CC3)c(C)c1 | -1.95% (inactive) | –
O=C(NNC(=O)c1cc2c(s1)CCCC2)c1ccccc1 | -17.6% (inactive) | –
O=C(CSCc1ccc(Cl)cc1)N1CCCCC1 | – | 15.8 µM (active)
COC(=O)c1onc(-c2c(OC)cc(OC)cc2OC)c1C(=O)OC | -3.93% (inactive) | –
O=[N+]([O-])c1cc(C(F)(F)F)ccc1NN=C1CCCC1 | -7.57% (inactive) | –
O=C(C(=O)N1CCc2ccccc2C1)N1CCc2ccccc2C1 | -4.51% (inactive) | –
CC(Sc1nc2cc(Cl)ccc2s1)C(=O)Nc1ccc2c(c1)OCO2 (centres undefined) | -22.7% (inactive) | –
Oc1c(C=Nc2cccc3nsnc23)ccc2ccccc12 | – | 25.1 µM (active)
CCCc1noc2c1/C(=N\O)CCC2 | -17.1% (inactive) | –
COCCOC(=O)c1c(C)oc2cc(Br)c(OCC(N)=O)cc12 | -7.04% (inactive) | –
O=S(=O)(Nc1ccc(Oc2ncccn2)c(Cl)c1)c1ccc(F)cc1 | – | 35.5 µM (active)
N#Cc1ccsc1NC(=O)CN1CCCCC1 | -11.5% (inactive) | –
Cc1ccc(F)cc1NC(=O)c1ccc2c(c1)OCO2 | – | 20 µM (active)
C#CCCCc1nc2ccccc2c(=O)n1N | -10.2% (inactive) | –
COc1ccc(OCc2ccc(-c3nc4ccccc4c(=O)n3N)o2)cc1 | -2.6% (inactive) | –
Cc1ccc(-n2c(N)c(C(=O)N3CCOCC3)sc2=S)c(C)c1 | – | 7.94 µM (active)
COc1ccc(/C=C/C(=O)NC(=S)NN2CCCCC2c2cccnc2)cc1 (centres undefined) | -29.9% (inactive) | –
CC(C)=C1SC(N2CCN(c3cccc(C)c3)CC2)=NC1=O | -16.6% (inactive) | –
